This passage reports growth results from PubChem BioAssay (NCI).

Compounds without any hit were thinned out: in the full panel of roughly 83,000, 20% have a hit.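 A percent growth of 40 corresponds to 60% growth inhibition; 0 means no net growth; -100 means all cells died. Active threshold: below 10.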 Unmarked numbers belong to inactive results. Active and inactive are the calls of the source.

Test systems include SR leukemia; RPMI-8226 leukemia; OVCAR-8 ovarian; OVCAR-5 ovarian; OVCAR-4 ovarian; SK-OV-3 ovarian; IGROV1 ovarian; HS 578T breast; NCI/ADR-RES ovarian; T-47D breast; BT-549 breast; MDA-MB-435 melanoma; SW-620 colon; MCF7 breast; HCT-116 colon; HCC-2998 colon; KM12 colon; OVCAR-3 ovarian.
Common to all, as to assay: NCI-60 one-dose screen, 48 h (100 = growth as untreated, 0 = no growth, -100 = all killed)
Conditions in all cases: 10 µM unless noted

Turning to `CCNC(=O)N1CCc2cc(OC)c(OCCc3ccc(OC)cc3)cc2C1c1ccc(OC)cc1C` (configuration not stated), the growth in the assay with SR leukemia was 4.44% (active); with RPMI-8226 leukemia, 13.6%; in the assay on OVCAR-8 ovarian, 27.6%; in the assay on OVCAR-5 ovarian, 35.9%; in the assay with OVCAR-4 ovarian it was 50.3%; in the assay with SK-OV-3 ovarian, 45.9%. In addition, the growth with IGROV1 ovarian was 27.8%; in the assay with HS 578T breast, 1.32% (active); in the assay on NCI/ADR-RES ovarian, 12.3%; in the assay with T-47D breast, 42.3%; in the assay with BT-549 breast, 22.9%; with MDA-MB-435 melanoma it was 11.4%. The growth in the assay with SW-620 colon is 21.9%; in the assay with MCF7 breast, 21.5%; with HCT-116 colon it was 10.5%; in the assay with HCC-2998 colon, 19.5%; with KM12 colon, 24.1%.

Consider `NC(N)=Nc1ccc(Oc2cccc(NC(N)=Nc3ccc(Br)c(C(F)(F)F)c3)c2)cc1`, for which the growth with SR leukemia is 4.94% (active); in the assay on RPMI-8226 leukemia, 45.5%; in the assay on OVCAR-8 ovarian, 65.5%; with OVCAR-5 ovarian, 45.1%; in the assay with OVCAR-4 ovarian, 58.9%; with SK-OV-3 ovarian it was 57%. Further, the growth in the assay on IGROV1 ovarian was -16.6% (active); in the assay with HS 578T breast, 34%; in the assay on NCI/ADR-RES ovarian it was 96.8%; in the assay with T-47D breast, 55.5%; with BT-549 breast it was 45.9%; in the assay on MDA-MB-435 melanoma it was 57.5%. The growth in the assay with SW-620 colon is 53.4%; in the assay with MCF7 breast it was 32.2%; with HCT-116 colon it was 42.9%; with HCC-2998 colon, 50.8%; in the assay with KM12 colon, 20.4%.

Consider `C=C(C)[C@@H]1CC[C@]2(COP(=O)(OCC)OCC)CC[C@]3(C)[C@H](CC[C@@H]4[C@@]5(C)CCCNC(C)(C)[C@@H]5CC[C@]43C)[C@@H]12`, for which the growth in the assay with SR leukemia was -51.4% (active); with RPMI-8226 leukemia, -46.6% (active); in the assay on OVCAR-8 ovarian, 55.4%; with OVCAR-5 ovarian it was 58.6%; in the assay on OVCAR-4 ovarian, 23.5%; in the assay with SK-OV-3 ovarian, 103%. Further, the growth with IGROV1 ovarian was 6.74% (active); in the assay with HS 578T breast, 52.9%; in the assay on NCI/ADR-RES ovarian, 27.6%; in the assay on T-47D breast, 59.1%; with MDA-MB-435 melanoma, 36.5%; with SW-620 colon, 15.3%. Moreover, the growth was 13.8% in the assay with MCF7 breast, -68.8% (active) in the assay on HCT-116 colon, -27.4% (active) in the assay with HCC-2998 colon and 55.7% in the assay on KM12 colon.

With `CCNC(=O)N1CCc2cc(OC)c(OCCc3ccc(OC)c(N)c3)cc2C1c1cc(C)c(C)cc1C` (configuration not stated), the growth is 15.1% in the assay on SR leukemia; 32.4% with RPMI-8226 leukemia; 39% in the assay with OVCAR-8 ovarian; 51.7% in the assay on OVCAR-5 ovarian; 62.6% in the assay on OVCAR-4 ovarian; 61.4% with SK-OV-3 ovarian. In addition, the growth in the assay on IGROV1 ovarian is 31.9%; in the assay on HS 578T breast, 36.1%; with NCI/ADR-RES ovarian it was 20.8%; with T-47D breast it was 52.6%; with BT-549 breast it was 25.6%; in the assay with MDA-MB-435 melanoma, 17.2%. Also, the growth is 15.7% with SW-620 colon; 22.7% in the assay with MCF7 breast; 17.3% with HCT-116 colon; 49.2% with HCC-2998 colon; 33.8% in the assay with KM12 colon.

Take `COc1cc(OC)c(S(N)(=O)=O)cc1C(=O)/C=C/c1ccc(C)cc1`: the growth was 5.66% (active) with SR leukemia; 18.5% with RPMI-8226 leukemia; 31.7% with OVCAR-8 ovarian; 13.4% in the assay on OVCAR-5 ovarian; 53.1% in the assay on OVCAR-4 ovarian; 37.6% in the assay with SK-OV-3 ovarian. Moreover, the growth in the assay on IGROV1 ovarian was 25.3%; in the assay on HS 578T breast, 21.3%; with NCI/ADR-RES ovarian, 37%; in the assay with T-47D breast, 2.31% (active); in the assay with BT-549 breast, 21.2%; in the assay on MDA-MB-435 melanoma it was 8.41% (active). Further, the growth was 6.29% (active) in the assay on SW-620 colon; 12.2% in the assay with MCF7 breast; 11.4% in the assay with HCT-116 colon; 8.59% (active) with HCC-2998 colon; -1.47% (active) with KM12 colon.

In the case of `NS(=O)(=O)c1ccc(Nc2nc(SCC(=O)c3ccc(Cl)cc3)nc3c2CCCC3)cc1`, the growth in the assay with SR leukemia is 26.9%; in the assay on RPMI-8226 leukemia, 42.8%; with OVCAR-8 ovarian, 52.3%; with OVCAR-5 ovarian, 88.3%; in the assay with OVCAR-4 ovarian it was 47.7%; in the assay with SK-OV-3 ovarian, 101%. Also, the growth in the assay on IGROV1 ovarian is 84.8%; with HS 578T breast, 44.6%; in the assay on NCI/ADR-RES ovarian, 74.6%; in the assay with T-47D breast, 13.5%; in the assay on BT-549 breast, 67.3%; in the assay on MDA-MB-435 melanoma, 54.4%. Besides, the growth in the assay on SW-620 colon was 40.5%; in the assay on MCF7 breast, 25.4%; with HCT-116 colon it was 36.8%; in the assay with HCC-2998 colon, 21.6%; with KM12 colon it was 19.6%.

Regarding `O=C(CSc1nnc(-c2ccc(Cl)cc2)n1-c1ccccc1)Nc1ccc(Br)cc1`, the growth with SR leukemia is 13.3%; in the assay with RPMI-8226 leukemia it was 17.5%; in the assay on OVCAR-5 ovarian it was 2.37% (active); in the assay with OVCAR-4 ovarian it was -1.23% (active); with SK-OV-3 ovarian it was -35.9% (active); with IGROV1 ovarian, 16.6%. In addition, the growth in the assay on OVCAR-3 ovarian is -24.5% (active); in the assay on HS 578T breast, 17.8%; in the assay on NCI/ADR-RES ovarian it was 12.3%; with T-47D breast, 8.35% (active); in the assay on BT-549 breast, 36.7%; in the assay on MDA-MB-435 melanoma, 27.2%. The growth with SW-620 colon was 37.9%; in the assay on MCF7 breast it was 38.6%; in the assay on HCT-116 colon, -64.2% (active); in the assay with HCC-2998 colon, 77.9%; with KM12 colon it was 45.4%.

Consider `NC(N)=Nc1ccc(Oc2cccc(Nc3cccc(C(F)(F)F)c3)c2)cn1`, for which the growth is -46.9% (active) with SR leukemia; -41.5% (active) in the assay with RPMI-8226 leukemia; 50.4% in the assay with OVCAR-5 ovarian; 24.7% in the assay with OVCAR-4 ovarian; 67.8% with SK-OV-3 ovarian; 13.8% in the assay on IGROV1 ovarian. Moreover, the growth in the assay with OVCAR-3 ovarian is -66.6% (active); in the assay with HS 578T breast it was 52.8%; in the assay with NCI/ADR-RES ovarian, 46.6%; in the assay with T-47D breast, 37.3%; with BT-549 breast, 61.2%; in the assay on MDA-MB-435 melanoma, -20.6% (active). For the same compound, the growth in the assay with SW-620 colon is -79.1% (active); in the assay on MCF7 breast it was -69.1% (active); in the assay on HCT-116 colon, -76.8% (active); in the assay with HCC-2998 colon it was -91.9% (active); with KM12 colon, -82.8% (active).

Regarding `C=C1CC[C@@H]2[C@](C)(CO)[C@H](O)CC[C@@]2(C)[C@@H]1C/C(O)=C1\CCOC1=O`, the growth with SR leukemia is 83.6%; with RPMI-8226 leukemia, 83.8%; in the assay on OVCAR-5 ovarian, 120%; in the assay on OVCAR-4 ovarian, 94.7%; in the assay with SK-OV-3 ovarian, 113%; with IGROV1 ovarian it was 107%. Further, the growth is 93.2% in the assay on OVCAR-3 ovarian; 92.3% in the assay with HS 578T breast; 98% with NCI/ADR-RES ovarian; 96.6% with T-47D breast; 109% in the assay with BT-549 breast; 94.6% in the assay on MDA-MB-435 melanoma. Moreover, the growth in the assay on SW-620 colon was 94.9%; with MCF7 breast, 77%; in the assay with HCT-116 colon, 95.4%; in the assay on HCC-2998 colon, 104%; with KM12 colon, 111%.
